The values below come from PubChem BioAssay (NCATS).

Calls of active or inactive are those of the source. Calls come from the whole dose curve; as a rule, active = well fitted curve in the direction sought with a large enough effect; inconclusive = small, poorly fitted or top-dose-only effect, or another doubt; inactive = no such curve, though single readings can be large or run the other way. Bridge positions count the residues as written; N and C are the ends. Square brackets hold non-standard residues; d marks the D form. Side chains are listed from the residue outwards. Peptide text beside a SMILES is read from it. * marks the point of attachment. Phg(4-OMe) = COc1ccc([C@H](N)C(=O)O)cc1; d(aIle) = CC[C@H](C)[C@@H](N)C(=O)O; d(aThr) = C[C@@H](O)[C@@H](N)C(=O)O; NMeF = CN[C@@H](Cc1ccccc1)C(=O)O; Isobutyryl = CC(C)C(=O)*

The nature of this assay: Inflammasome Signaling qHTS Counterscreen: IL-1-beta AlphaLISA counterscreen against the NCATS CANVASS Library (AID 1347381).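 Note: cell-free check with purified IL-1β in medium and no THP-1 cells; 0% is about no effect.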 The conditions noted are these: Purified IL-1beta AlphaLISA signal interference counterscreen; series mostly up to 57.5 µM. The method in brief: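 To flag interference with the AlphaLISA read-out, a known amount of purified IL-1-beta (4 pg) replaced cell supernatant. Detection used anti-IL-1-beta acceptor beads, biotinylated antibody and streptavidin donor beads at room temperature.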
In general terms: Quantitative high-throughput screening tests each substance at several concentrations.
As for `CC(C)=CCC[C@]12c3cc4c(cc3CC[C@@]1(C)[C@H](C)CC[C@@H]2O)[nH]c1ccccc14`, the molecule was classed as inactive.

In the case of `C/C=C/C1C=CC2CC(C)CC(C)C2C1C(=O)CC(=O)NC(CO)C/C=C/CCCCC` (stereo unspecified), the call was inactive.

Regarding `COc1cc(/C=C/C(=O)OC[C@@H](Cc2ccc(O)c(OC)c2)[C@@H](COC(=O)/C=C/c2ccc(O)c(OC)c2)Cc2ccc(O)c(OC)c2)ccc1O`, the result was inactive.

As for `C=C[C@@]1(C)CC[C@@H]([C@H](C)C(=O)/C=C/C(C)(C)O)O1`, the call was inactive.

Consider `C=C1CC[C@@H](O[C@H]2C[C@@](O)([C@H](C)NC(=O)c3[nH]c(C)c(Cl)c3Cl)[C@H](O)[C@@H](C)O2)[C@@H]2C=C[C@H](C)C(/C(O)=C3/C(=O)[C@H](C(C)C)N([C@@H]4O[C@H](C)[C@H](OC(N)=O)[C@H](OC(C)=O)[C@@H]4OC)C3=O)[C@@H]12` (stereo partly specified), for which the outcome was inactive.

In the case of `CC[C@H](C)[C@H]1NC(=O)[C@@H](NC(=O)C(C)C)[C@@H](C)OC(=O)[C@H](COC(=O)CNC(C)=O)NC(=O)[C@@H]([C@@H](C)O)NC(=O)[C@H](Cc2ccccc2)N(C)C(=O)[C@H](c2ccc(OC)cc2)NC1=O` (Isobutyryl-T[d(aIle)][Phg(4-OMe)][NMeF][d(aThr)]S([Gly-Ac]); ester 1-C), the molecule was classed as inactive.

Turning to `C=C(C)CC[C@H](Cc1c(O)cc(O)c2c1O[C@H](c1ccc(O)cc1)CC2=O)C(=C)C`, the call was inactive.

Regarding `COc1c(O)cc2c(c1O)C(=O)c1c(coc1C)C2=O`, the outcome was inactive.

On to `C[C@]12CC[C@]3(C1)[C@H](CC2=O)C[C@@H](OC(=O)c1ccccc1)[C@H]1[C@](C)(C(=O)O)CCC[C@@]13C`, for which the molecule was classed as inactive.

Turning to `Cc1occ2c1C(=O)c1c(cc(O)c(O)c1O)C2=O`, the call was inactive.

With `COc1ccc2[nH]c3c(c2c1)CCN1C[C@H]2C[C@@H](OC(=O)c4cc(OC)c(OC)c(OC)c4)[C@H](OC)[C@@H](OC)[C@H]2C[C@H]31`, the outcome was inactive.

On to `C=C[C@](Cl)(CBr)CCC=C(C)C`, for which the call was inactive.

Regarding `C=CC(CCCCC)C1C(=O)NC(=O)C1C(=O)C1C2C(C)CC(C(=O)O)CC2CC1(O)C(=O)/C=C/C` (stereo unspecified), the result was inactive.

For the molecule `COc1cc(C2OCC3C(c4ccc(O)c(OC)c4)OCC23)ccc1O` (stereo unspecified), the activity change, negative = inhibition is -8.43% [at 11.5 µM] (inactive).

On to `COc1cc(O)c(C(=O)[C@@H]2[C@H](CC=C(C)C)C(C)=CC[C@H]2c2ccccc2)c(O)c1`, for which the result was inactive.

As for `C[n+]1cc2cc(C(N)=O)[nH]c3c(=N)c(Cl)c(N)c1c23`, the result was inactive.

Consider `CCC(=O)N[C@@H](C[C@H](C)C(Cl)(Cl)Cl)C(=O)N1C(=O)C=C(OC)[C@@H]1CC(C)C`, for which the outcome was inactive.

Regarding `O=c1cc(-c2ccc(O)c(O)c2)oc2cc(O[C@@H]3O[C@H](CO)[C@@H](O)[C@H](O)[C@H]3O)cc(O)c12`, the molecule was classed as inactive.

For the molecule `CN1CC[C@]2(c3cccc4c3N[C@H]3N(C)CC[C@@]43[C@]34CCN(C)[C@H]3Nc3ccccc34)c3ccccc3N[C@H]12`, the molecule was called inactive.

As for `CC[C@H]1[C@H](C)[C@H](c2cc(OC)c(OC)cc2OC)[C@@H](C)[C@H](c2cc(OC)c(OC)cc2OC)[C@@]12C=C(OC)C(=O)C=C2OC`, the result was inactive.

Take `COc1cc2c(cc1OC)[C@@H](c1ccc3c(c1)OCO3)C(C)C(C)C2=O` (stereo partly specified): the call was inactive.

As for `C/C=C(/C)c1c(Cl)c(O)c(C)c2c1Oc1c(Cl)c(O)c(Cl)c(C)c1C(=O)O2`, the molecule was classed as inactive.

With `CC(C)C[C@@H]1c2c(O)c(C=O)c(O)c(C=O)c2O[C@]2(C)C=C[C@@H](C(C)C)C[C@H]12`, the result was inactive.

Take `C/C=C(/C)c1cc(O)c(C)c2c1Oc1cc(O)cc(C)c1C(=O)O2`: the molecule was classed as inactive.

As to `CC(C)[C@]12CC[C@@]3(C)[C@H](C)CC[C@H](O)[C@@]3(CC1)c1cc3c(cc12)[nH]c1ccccc13`, the molecule was classed as inactive.

For `C/C(=C\CC[C@@H](C)[C@H]1CC[C@]2(C)C3=CCC4C(C)(C)[C@@H](O)C[C@@H](O)[C@]4(C)C3[C@H](O)C[C@@]12C)CO` (stereo partly specified), the outcome was inactive.
